# PubChem BioAssay (NCI)
# The panel holds about 83,000 compounds, 20% with a hit somewhere; the sample as a whole holds those more often.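 The endpoint reported here, percent growth, reads 100 for growth as untreated, 0 for no net growth and -100 for all cells dead.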 Active and inactive are the calls of the source. Rule for the calls: active = growth percent below 10; inactive = the rest.
# Test system: NCI-H23 lung
# Test: NCI-60 one-dose screen, 48 h (100 = growth as untreated, 0 = no growth, -100 = all killed)
# Settings: 10 µM unless noted
row,SMILES,growth
1,CCC1CCc2nc3sc(C(=O)Nc4ccccc4F)c(N)c3cc2C1 (stereo not drawn),78.2% (inactive)
2,Cc1nn(-c2ccc(Cl)cc2)c(=O)n1CCOc1ccccc1Cl,91.6% (inactive)
3,COc1cc(/C=C2\CCCC3=C2NC(C)=NC3c2cc(OC)c(OC)c(OC)c2)cc(OC)c1OC (stereo not drawn),33.9% (inactive)
4,c1ccc([P+](CCC[P+](c2ccccc2)(c2ccccc2)c2ccccc2)(c2ccccc2)c2ccccc2)cc1,89% (inactive)
5,CC1=C(C#N)C(C)(C)C(C#N)=C(C)N1,102% (inactive)
6,COc1cc(C(=O)OCCCCCCCCCCC[P+](c2ccccc2)(c2ccccc2)c2ccccc2)ccc1O,-18.2% (active)
7,Nc1c(C(=O)Nc2ccccc2)sc2nc3c(cc12)CCCCC3,36.6% (inactive)
8,COc1cccc(C2CC(=O)Nc3c2c(C)nn3-c2nc3ccccc3[nH]2)c1OC (stereo not drawn),50.5% (inactive)
9,COc1cc(C(=O)/C=C/c2cc(C(=O)c3cc(OC)c(OC)c(OC)c3)ccc2OC)ccc1N,-29.8% (active)
10,COc1ccc(NC(=O)c2cc3ccccc3nc2Nc2cc(OC)c(OC)c(OC)c2)cc1,59.6% (inactive)
11,O=S(=O)(O)CCl,97.2% (inactive)
12,O=C(CN1CCOCC1)Nc1ccc(-c2nc3ccccc3s2)cc1,99.5% (inactive)
13,COc1cc(/C=C\c2cc(OC)c(OC)c(OC)c2)cc(N/C=C\C(=O)c2c[nH]c3ccccc23)c1OC,60.5% (inactive)
14,CC(C)C[C@H](NC(=O)[C@@H](Cc1ccccc1)n1ccc(Nc2ccccc2)cc1=O)B(O)O,6.41% (active)
15,Cc1ccc2c(c1)C(=O)C(c1c(-c3[nH]c(=O)c4ccc(C)cc4c3O)c(O)c3ccccc3c1O)=NC2=O,15.5% (inactive)
16,C=CCn1c(C)nc2ccc(Nc3nc(Nc4ccc(F)cc4)nc4ccccc34)cc21,56% (inactive)
17,COc1ccccc1CNCCCN1C(=O)c2ccc3c4c(ccc(c24)C1=O)C(=O)N(CCCNCCCCNCCCCN)C3=O,6.63% (active)
18,COc1ccc2c(c1)C(=O)/C(=C/c1ccc(O)cc1)O2,93.9% (inactive)
19,COc1ccc(-c2cn[nH]c2-c2cc(OC)c3c(c2)OCO3)cc1,18.3% (inactive)

row,SMILES,growth
1,CCCCCCCCCCCCNC(=S)N/N=C/c1ccc(Cl)c(Cl)c1,109% (inactive)
2,O=C1Nc2ccc(Br)cc2C1=N/C=c1\[nH]c(=O)/c(=C/c2ccc(Cl)cc2)s1,97.8% (inactive)
3,O=C(CNc1c(Cl)cccc1Cl)Nc1ccc(-c2nc3ccccc3s2)cc1,40.9% (inactive)
4,CCn1c(=O)c2c(=O)c3c4c(oc3oc2c2ccccc21)C(=O)c1ccccc1C4=O,66.8% (inactive)
5,CN1CCN(c2ccc3cc(-c4nc5ccccc5[nH]4)c(=O)oc3c2)CC1,74.5% (inactive)
6,COc1ccc(OC)c(C(=O)c2oc3ccc(Br)cc3c2N)c1,24.7% (inactive)
7,Cc1ccc(Cn2c(-c3nonc3N)nc3ccccc32)cc1,83.3% (inactive)
8,Cc1ccc(S(=O)(=O)NCCCNc2nccc(-c3c(-c4ccccc4)nc4sccn34)n2)cc1,76.2% (inactive)
9,COC1=CC(c2ccc[nH]2)=N/C1=C\c1[nH]c(C)c(C(=O)CCCCC(=O)Oc2ccc3c(c2)CCC2C3CC[C@]3(C)[C@@H](O)CC[C@@H]23)c1C (stereo partly drawn),73.3% (inactive)
10,Cc1cccc(NC(=O)c2sc3nc4c(cc3c2N)CCC4)c1C,36% (inactive)
11,Nc1c(C(=O)Nc2c(Cl)cccc2Cl)sc2nc3c(cc12)CCCCC3,78.4% (inactive)
12,COc1cc(OC)c(C(=O)/C=C/c2ccc(C(F)(F)F)cc2)c(OC)c1,42.3% (inactive)
13,Cn1c(-c2nonc2NC(=O)c2ccc(F)cc2)nc2ccccc21,108% (inactive)
14,CCOC(=O)C1=C(CSC(=S)N(C2CCCCC2)C2CCCCC2)N(C)C(=O)NC1c1ccccc1 (stereo not drawn),76.5% (inactive)
15,COC12CC(=O)C(C(C)=O)=C(O)C1(C)c1c(O)c(C)c(O)c(C(C)=O)c1O2 (stereo not drawn),50.5% (inactive)
16,COc1ccc(C2=CC(c3ccc(Oc4ccnc5cc(Cl)ccc45)c(OC)c3)c3c(nc(OC)[nH]c3=O)N2)cc1 (stereo not drawn),83.4% (inactive)
17,COc1ccc(Cn2cc(COc3cc(/C=C/C(=O)c4cc(OC)c(OC)c(OC)c4)ccc3OC)nn2)cc1,107% (inactive)
18,O=C(Nc1ccc(OCc2nnc(-c3ccc(Cl)cc3)o2)c(F)c1)Nc1ccc(Cl)c(Cl)c1,47.3% (inactive)
19,O=C(CNc1ccc(Cl)cc1)Nc1ccc(-c2nc3ccccc3s2)cc1,39.1% (inactive)
